PubChem BioAssay (NCATS)
Inconclusive results are not listed. The source made the active and inactive calls. Calls come from the whole dose curve; as a rule, active = well fitted curve in the direction sought with a large enough effect in the repeat runs; inconclusive = weak or mixed curves; inactive = no such curve, though single readings can be large; an effect the other way counts as inactive or inconclusive.

Assays:
[1] = molecular target: Cytochrome P450 2D6 (Homo sapiens) (UniProt P10635); assay: Cytochrome P450 family 2 subfamily D member 6 (CYP2D6) small molecule antagonists: luciferase biochemical (cell-free) qHTS assay (AID 1645840)
Chain of Cytochrome P450 2D6 (Homo sapiens) (P10635 whole entry, looked up): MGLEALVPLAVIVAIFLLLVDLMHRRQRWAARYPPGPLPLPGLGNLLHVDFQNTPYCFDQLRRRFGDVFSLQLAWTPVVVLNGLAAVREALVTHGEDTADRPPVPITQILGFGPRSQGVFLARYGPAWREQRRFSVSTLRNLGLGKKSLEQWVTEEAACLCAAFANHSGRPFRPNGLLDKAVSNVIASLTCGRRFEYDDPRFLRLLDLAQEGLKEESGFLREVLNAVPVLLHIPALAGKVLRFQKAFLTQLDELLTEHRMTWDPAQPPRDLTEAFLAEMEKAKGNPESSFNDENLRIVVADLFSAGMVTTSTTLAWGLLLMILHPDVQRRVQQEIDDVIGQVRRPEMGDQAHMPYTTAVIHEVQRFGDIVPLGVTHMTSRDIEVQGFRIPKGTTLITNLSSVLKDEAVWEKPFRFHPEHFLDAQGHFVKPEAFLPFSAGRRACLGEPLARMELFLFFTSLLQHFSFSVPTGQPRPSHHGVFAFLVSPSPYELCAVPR
Method in brief: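 P450-Glo luminescent screen: recombinant CYP2D6 enzyme–proluciferin substrate mix preincubated with compound 10 min at room temperature, then NADPH regeneration added for 1 h at room temperature. Detection reagent added for 20 min; luciferin light read as relative luminescence units.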

[2] = molecular target: Cytochrome P450 2C9 (Homo sapiens) (UniProt P11712); assay: Cytochrome P450 family 2 subfamily C member 9 (CYP2C9) small molecule antagonists: luciferase biochemical (cell-free) qHTS assay (AID 1645842)
Chain of Cytochrome P450 2C9 (Homo sapiens) (P11712 whole entry, looked up): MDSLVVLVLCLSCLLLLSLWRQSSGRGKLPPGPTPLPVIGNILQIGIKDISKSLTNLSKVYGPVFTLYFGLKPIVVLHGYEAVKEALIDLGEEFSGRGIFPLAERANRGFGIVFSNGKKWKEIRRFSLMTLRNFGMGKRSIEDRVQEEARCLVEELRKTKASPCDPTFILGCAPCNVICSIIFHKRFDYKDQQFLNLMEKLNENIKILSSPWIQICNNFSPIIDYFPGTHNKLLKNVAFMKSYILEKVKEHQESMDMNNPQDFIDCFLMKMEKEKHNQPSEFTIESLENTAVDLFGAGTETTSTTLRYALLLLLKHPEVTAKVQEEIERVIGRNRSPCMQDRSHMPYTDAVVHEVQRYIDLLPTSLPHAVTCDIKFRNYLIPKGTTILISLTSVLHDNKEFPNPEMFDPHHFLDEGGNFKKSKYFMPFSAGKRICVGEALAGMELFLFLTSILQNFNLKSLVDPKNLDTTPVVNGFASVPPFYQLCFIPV
Method in brief: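 Luminescence, after 20 min with luciferin detection reagent, reflected CYP2C9 turnover during a 1 h NADPH-driven reaction at 37C. Enzyme-substrate mix contained 0.4% bovine serum albumin and was preincubated with compound 10 min at room temperature.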
Note: nearly all actives have a fitted effect of over 55% in size.
Potency is the fitted concentration of half-maximal effect.

COc1ccc(CCNc2nc(SCc3ccccc3F)nc3ccccc23)cc1OC
Potency [1]: 0.151 µM (active) | Potency [2]: 0.849 µM (active)

COc1cc(=O)n2c(c1C(=O)NCc1ccc3c(c1)OCO3)CCN(C(=O)c1ccc(C)cc1C)CC2
Potency [1]: 10.7 µM (active) | Potency [2]: 19 µM (active)

COc1ccc(CC(=O)NCC(c2cccs2)S(=O)(=O)c2ccc(Cl)cc2)cc1 (centres undefined)
Potency [1]: 6.01 µM (active) | Potency [2]: 2.39 µM (active)

COc1cc(C(=O)NC(c2ccccc2Cl)c2cc(Cl)c3cccnc3c2O)cc(OC)c1OC (centres undefined)
Potency [1]: inactive | Potency [2]: 15.1 µM (active)

C[C@H]1[C@@H](OC(=O)CCC(=O)O)O[C@@H]2O[C@]3(C)CC[C@H]4[C@H](C)CC[C@@H]1[C@@]24OO3
Potency [1]: inactive | Potency [2]: inactive

Cc1cc(Cl)ccc1NC(=O)CCCn1nc(C)c2c(C)n(-c3ccccc3)nc2c1=O
Potency [1]: inactive | Potency [2]: 13.5 µM (active)

COC(=O)c1c(-c2ccc(Cl)cc2)noc1N1CCN(c2ccccc2OC)CC1
Potency [1]: inactive | Potency [2]: inactive

Cc1ccnc(NC(c2cccc(O)c2)c2ccc3ccc(C)nc3c2O)c1 (centres undefined)
Potency [1]: 13.5 µM (active) | Potency [2]: 9.52 µM (active)

COc1ccccc1Cn1cc(C(=O)c2ccc(Cl)cc2)c(=O)c2cc3c(cc21)OCCO3
Potency [1]: 2.68 µM (active) | Potency [2]: 2.68 µM (active)

COc1ccc(Cn2c(CCC(=O)Nc3cccc(OC)c3)nc3cccnc32)cc1
Potency [1]: 2.68 µM (active) | Potency [2]: 4.77 µM (active)

Cc1cccc(NC(c2cccc(Cl)c2)c2ccc3cccnc3c2O)n1 (centres undefined)
Potency [1]: inactive | Potency [2]: 28.2 µM (active)

CC[C@H](CO)Nc1cc(NCc2ccc(-c3ccccn3)cc2)c2ncn(C(C)C)c2n1
Potency [1]: 16.9 µM (active) | Potency [2]: 1.34 µM (active)

O=C(CC1N=C2c3ccccc3N=C(SCc3ccc(Cl)cc3)N2C1=O)NCCc1ccccc1 (centres undefined)
Potency [1]: 2.13 µM (active) | Potency [2]: 1.9 µM (active)

CCOC(=O)C1=C(O)c2ccccc2S(=O)(=O)N1C
Potency [1]: inactive | Potency [2]: inactive

COc1ccc(-n2nc3c(N4CCCC(C(=O)NCc5ccccc5C)C4)nnc(C)c3c2C)cc1 (centres undefined)
Potency [1]: 4.77 µM (active) | Potency [2]: 0.477 µM (active)

O=C(Cn1c(=O)n(-c2ccc(Cl)cc2)c(=O)c2oc3ccccc3c21)Nc1ccccc1
Potency [1]: 0.849 µM (active) | Potency [2]: 4.77 µM (active)

CC1=C(C(=O)Nc2cccc(C(N)=O)c2)C(c2ccccc2Cl)N=C(Nc2nc3ccccc3o2)N1 (centres undefined)
Potency [1]: 8.49 µM (active) | Potency [2]: 0.19 µM (active)

Cc1ccc([S+](=O)([O-])NC2CCC(C)(C)CC2)cc1
Potency [1]: inactive | Potency [2]: 2.13 µM (active)

Cc1ccc(NC(=O)Cn2c(=O)n(CCC(=O)N3CCc4ccccc4C3)c(=O)c3ccccc32)c(C)c1
Potency [1]: inactive | Potency [2]: 0.338 µM (active)

CCOc1ccc(NC(=O)Cn2cc(C(=O)c3cccs3)c3ccccc32)cc1
Potency [1]: inactive | Potency [2]: 1.69 µM (active)

Nc1c(-c2nc(-c3ccc4c(c3)OCO4)cs2)c2ccccn2c1C(=O)c1ccccc1
Potency [1]: inactive | Potency [2]: 0.425 µM (active)

COC(=O)c1cnc(N2CCN(c3ccc(OC)cc3)CC2)c2ccccc12
Potency [1]: inactive | Potency [2]: 2.13 µM (active)

Cc1ccc(-n2c(SCc3ccccc3F)nc3[nH]ncc3c2=O)cc1C
Potency [1]: 16.9 µM (active) | Potency [2]: 13.5 µM (active)

Cc1oc(-c2cccc(Cl)c2)nc1Cn1c(SCc2ccccc2F)nc2ccncc21
Potency [1]: 4.77 µM (active) | Potency [2]: 7.56 µM (active)

Cc1ccccc1CNC(=O)CCCn1c(=O)c2cccn2c2ccccc21
Potency [1]: 6.74 µM (active) | Potency [2]: 9.52 µM (active)

CCOc1cc(CNC(=O)c2ccc(C)c(NC(=O)c3nsc4ccccc34)c2)ccc1OC
Potency [1]: inactive | Potency [2]: 1.51 µM (active)

CCOC(=O)N1CCc2c(sc3c2c(=O)n(Cc2ccccc2)c(=O)n3CC(=O)Nc2ccc(F)cc2)C1
Potency [1]: 1.51 µM (active) | Potency [2]: 2.39 µM (active)

CCOc1ccc(CCNC(=O)C2CCCN(c3nnc(C)c4c(C)n(-c5ccccc5)nc34)C2)cc1 (centres undefined)
Potency [1]: 4.77 µM (active) | Potency [2]: 3.01 µM (active)

Cc1ccc2nc(-c3ccccn3)c(Nc3ccccc3C)n2c1
Potency [1]: 21.3 µM (active) | Potency [2]: 1.9 µM (active)

Cc1ccc(S(=O)(=O)N2CCc3cc(C(=O)Nc4ccc(C(F)(F)F)cc4)ccc32)cc1
Potency [1]: inactive | Potency [2]: 1.51 µM (active)

Cc1ccc(Cn2c(SCc3ccc(C(=O)N4CCCCCC4)cc3)nc3ccncc32)cc1
Potency [1]: 7.56 µM (active) | Potency [2]: inactive

CC1(C#N)CCN(c2c(C(=O)N3CCN(C(=O)C4CC4)CC3)cnc3ccc(Cl)cc23)CC1
Potency [1]: inactive | Potency [2]: 16.9 µM (active)
